Measured values: PubChem BioAssay (EPA / NIEHS)
Activity calls are given as the source filed them. How the source made its calls: active means hit-call score of the fitted dose curve at least 0.9, where 1 is the maximum; inactive means score below 0.9.

Read-out: Monokine induced gamma interferon (MIG), CXCL9 (gene 4283)
Test: BSK_BE3C_MIG: BioMAP Diversity Plus: BE3C Assay for Monokine induced gamma interferon (MIG) Biomarker Activity (AID 2283035)
Details: primary human bronchial epithelial cells; actives raise or lower the signal
Procedure: BSK_BE3C is a cell-based, multiplexed-readout assay that uses bronchial epithelial cell, a human lung primary cell, with measurements taken at 24 hours after chemical dosing in a 96-well plate.BSK_BE3C_MIG is an assay component measured in the BSK_BE3C assay. It measures MIG antibody related to regulation of gene expression using ELISA technology.Data from the assay component BSK_BE3C_MIG was analyzed into 1 assay endpoint. This assay endpoint, BSK_BE3C_MIG, was analyzed with bidirectional fitting relative to DMSO as the negative control and baseline of activity. Using a type of binding reporter, gain or loss-of-signal activity can be used to understand changes in the signaling as they relate to the gene CXCL9. Furthermore, this assay endpoint can be referred to as a primary readout, because this assay has produced multiple assay endpoints where this one serves a signaling function. To generalize the intended target to other relatable targets, this assay endpoint is annotated to the cytokine intended target family, where the subfamily is chemotactic factor.
The levels of cell surface (or secreted, indicated by the prefix "s") biomarker endpoints were measured by ELISA. Overt cytotoxicity to cells in confluent adherent cultures (all systems other than the BT system) was assessed by measuring total protein levels using sulforhodamine B (SRB) staining in parallel cultures at the time of biomarker measurements, indicated as SRB endpoints. For proliferation assays for adherent cell types, individual cell types are cultured at sub-confluence and relative cell numbers quantified by SRB staining at time points optimized for each system (48 h: 3C and CASM3C systems; 72 h: BT and HDF3CGF systems; 96 h: SAg system). SRB was performed by staining cells with 0.1% SRB after fixation with 10% TCA and reading wells at 560 nm.Viability and proliferation of PBMC (T cells) was quantified by Alamar Blue reduction for the SAg and BT systems. For PBMC viability (referred to as PBMC Cytotoxicity within the assay endpoint names), cells were plated (75,000/well in a 96-well plate) and then chemical samples added for 1 h before addition of activators, SEB and TSST-1 (20 ng/mL final concentration each). Cells were incubated for 90 h. Then, Alamar Blue (20 uL/well) (Invitrogen, Cat DAL1100) was added for 6 h, and the plates were read with a fluorescence microplate reader at 546/580 nm (excitation/emission). For PBMC proliferation, cells were plated and activated as above but incubated for only 16 h prior to addition of Alamar Blue. Plates were read after 6 h.

Compound	outcome	AC50
Cc1ncc([C@@H](CCCCCCc2ccc3c(n2)NCCC3)CC(=O)O)cn1	inactive	–
CCCc1ccccc1	inactive	–
CCOC(N)=O	inactive	–
Cn1c(=O)c2[nH]cnc2n(C)c1=O	inactive	–
FC(F)(F)COC(OCC(F)(F)F)OCC(F)(F)F	inactive	–
O=S(=O)(O)c1ccc(N=Nc2c(O)ccc3cc(S(=O)(=O)O)ccc23)cc1	inactive	–
CCCC(CCC)C(=O)O	inactive	–
FC(F)C(F)(F)COCC1CO1 (stereo not given)	inactive	–
CCCCCCCCCCCCCCO	inactive	–
NNC(=O)c1ccncc1	inactive	–
CCn1nc(C)c2c1C(=O)NCC(c1ccc(O)cc1)=N2	inactive	–
O=C(Cl)C(F)(F)C(F)(F)C(F)(F)C(=O)Cl	inactive	–
CCc1ccc(O)c(C(C)(C)C)c1	inactive	–
CNC(C)=O	inactive	–
NC(=O)NN=Cc1ccc([N+](=O)[O-])o1	inactive	–
CC(C)CCCCCCOC(=O)C1CCCCC1C(=O)OCCCCCCC(C)C (stereo not given)	inactive	–
CCCCN1C(=O)[C@@H]([C@H](O)C2CCCCC2)NC(=O)C12CCN(Cc1ccc(Oc3ccc(C(=O)O)cc3)cc1)CC2	inactive	–
CC(=O)c1ccccc1	inactive	–
Cc1ccc(S(=O)(=O)NC(=O)NN2CCCCCC2)cc1	inactive	–
C[C@]12C=CC(=O)C=C1CC[C@H]1[C@@H]3C[C@@H](O)[C@](O)(C(=O)CO)[C@@]3(C)C[C@H](O)[C@@]12F	inactive	–

Compound	outcome	AC50
CCc1cccc(CC)c1N	inactive	–
CCCCOC(=O)c1ccccc1	inactive	–
COc1cc2c(c(OC)c1OC)-c1ccc(OC)c(=O)cc1[C@@H](NC(C)=O)CC2	inactive	–
OC[C@H]1O[C@@](CO)(O[C@H]2O[C@H](CO)[C@@H](O)[C@H](O)[C@H]2O)[C@@H](O)[C@@H]1O	inactive	–
CC(C)c1nnc2ccc(-c3ocnc3-c3cc(F)ccc3F)cn12	inactive	–
O=C1CN(N=Cc2ccc([N+](=O)[O-])o2)C(=O)N1	inactive	–
O=C(O)c1cccc(C[C@@H]2COc3ccc(OCc4nc5cc(F)ccc5s4)cc3[C@@H]2O)c1	inactive	–
COS(C)(=O)=O	inactive	–
OCc1c[nH]c2ccccc12	inactive	–
O=C(NO)C1(NS(=O)(=O)c2ccc(Oc3ccc(F)cc3)cc2)CCOCC1	inactive	–
Cc1nc(-c2ccccn2)ncc1C(=O)Nn1cc(C)c2cc(F)ccc21	inactive	–
O=C(O)c1ccc2c(c1)nc(C(=O)NC1CCN(C3CC3)CC1)n2Cc1cc(-c2ccc(Cl)s2)on1	inactive	–
CCOc1ccc2[nH]cc(C(=O)NCc3ccccc3)c(=O)c2n1	inactive	–
OCCOCCOCCO	inactive	–
Cc1cccc(O)c1C	inactive	–
CCCCC(CC)C(=O)OCCOCCOCCOC(=O)C(CC)CCCC (stereo not given)	inactive	–
C=CCc1cc(S(=O)(=O)c2ccc(O)c(CC=C)c2)ccc1O	–	29.8 µM (active)
OC[C@H]1O[C@@H]2O[C@H]3[C@H](O)[C@@H](O)[C@@H](O[C@H]4[C@H](O)[C@@H](O)[C@@H](O[C@H]5[C@H](O)[C@@H](O)[C@@H](O[C@H]6[C@H](O)[C@@H](O)[C@@H](O[C@H]7[C@H](O)[C@@H](O)[C@@H](O[C@H]1[C@H](O)[C@H]2O)O[C@@H]7CO)O[C@@H]6CO)O[C@@H]5CO)O[C@@H]4CO)O[C@@H]3CO	inactive	–
c1ccc2ncccc2c1	inactive	–
c1ccc2cc3ccccc3cc2c1	inactive	–
